The values that follow come from PubChem BioAssay AID1578 (Sanford-Burnham Center for Chemical Genomics, 2009).

Usually inhibition stands for the relative decrease from the control value, in per cent.

Each structure is given as a SMILES string. About 3,000 (1%) of roughly 290,000 compounds were called active. Rule as the data show it: active = inhibition mostly above about 36% (no sharp cut-off); inactive = mostly below about 34%. Many of the other results were omitted from the sample, so actives are more common in it than they were.

This test is described as follows: NOD1 signaling inhibitors, primary screen, cell-based, luminescence, uHTS (AID 1578).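 Also: HEK-293T reporter cells stimulated with the NOD1 agonist gamma-tri-DAP.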 Particulars: NOD1-driven NF-kB luciferase reporter cells, at 4 µM, hits give high values. (Reporter assays use an easily measured gene product as a stand-in for the process of interest.)
Consider `COc1ccc(N=Cc2cccc(C)c2O)cc1Cl`, for which the inhibition was -10% (inactive).
With `CCc1ccc(/C=C/c2c[nH]c3ccccc23)[n+](CC)c1` the figure was -7.1% (inactive); with `C#CCNC(=O)/C=C/c1ccc(C)cc1`, -42.9% (inactive); with `Cc1ccc(NC(=O)C2C3C=CC4(O3)C2C(=O)N(CCCN2CCOCC2)C4C(=O)NC2CCCCC2)cc1Cl` (stereo not given), -35.1% (inactive).
The same measure for `Cc1ccc(S(=O)(=O)c2nc(-c3ccccc3F)oc2N2CC(C)OC(C)C2)cc1` (stereo not given): -20% (inactive).
With `Cc1ccc(Cl)cc1N1CCN(Cc2nnnn2Cc2ccco2)CC1` the figure was -5.9% (inactive).
As to `CS(=O)(=O)Nc1nc2ccccc2[nH]1`, the inhibition is -0.8% (inactive).
With `COc1ccccc1C(=O)Nc1ccccc1C(=O)NCc1ccco1` the figure was 25.7% (inactive); with `O=C(NCCc1ccccc1)C1(S(=O)(=O)c2ccc(Cl)cc2)CC1`, 7.4% (inactive).
With `Cc1ccc(-c2nc(-c3ccccn3)no2)cc1Cl` the figure was 71.4% (active).
The same measure for `CCN(CC(=O)Nc1c(F)cccc1F)C(=O)c1n[nH]c2ccccc12`: -21.6% (inactive); for `CCCN1CN(Cc2ccccc2)CNC1=S`: -23.1% (inactive); for `O=c1nc(SCc2ccc(Cl)cc2)nc(-c2ccccc2)[nH]1`: -3.2% (inactive).
Regarding `N#Cc1c(-c2ccccc2)nc(SCc2ccc(Cl)cc2)[nH]c1=O`, the inhibition was -2.4% (inactive).
With `COc1cccc(OCC(O)CNC(C)c2ccccc2)c1` (stereo not given) the figure was -39.9% (inactive).
With `Cc1ccc(SCc2cc(=O)[nH]c(/N=C(\N)Nc3cccc4ccccc34)n2)cc1` the figure was -11.6% (inactive); with `Cc1ccc(C)c2sc(NC(=O)CN3C(=O)CCC3=O)nc12`, 14.9% (inactive).
The same measure for `CNC(=O)Nc1cccc(C(F)(F)F)c1`: -23% (inactive); for `Cn1c(=O)c2[nH]c(COc3ccc(C(C)(C)C)cc3)nc2n(C)c1=O`: 34.1% (active); for `Cc1nc2cc(NC(=O)N3CC4(C)CC3CC(C)(C)C4)ccc2n1C` (stereo not given): -31.3% (inactive).
As to `Cc1ccc(OCC(=O)Nc2ccc(N3CCN(C(=O)c4ccco4)CC3)cc2)cc1C`, the inhibition was -9.9% (inactive).
For the molecule `Cc1nc(N2CCN(c3ccccn3)CC2)c2c(C)c(C(=O)N3CCN(c4cccc(Cl)c4)CC3)sc2n1`, the inhibition is 18% (inactive).
`C[C@]12C=CC(=O)C=C1CC[C@@H]1C2C(O)C[C@@]2(C)C1CC[C@]2(O)C(=O)COC(=O)CCC(=O)NC(CC(=O)O)C(=O)O` (stereo not given in full): the inhibition is -8.1% (inactive).
On to `CC1=C/C(=N\NC(=S)Nc2cccnc2)CC(C)(C)C1`, for which the inhibition was 43.4% (active).
In the case of `S=c1[nH]cnc2scc(-c3ccccc3)c12`, the inhibition is -0.1% (inactive).
With `Cc1ccc(CN(Cc2cc3cc(C)ccc3[nH]c2=O)C(=O)N2CCOCC2)cc1` the figure was -1.5% (inactive); with `O=S(=O)(c1cnc(Cl)c(Cl)c1)N1CCN(c2ncccn2)CC1`, -5.2% (inactive); with `COC(=O)C(Cc1ccccc1)NC(=O)CC(C)CC(=O)Nc1ccc(C)cc1` (stereo not given), -13.8% (inactive).
The same measure for `CN1CCN(Cc2nc3c(c(=O)n(C)c(=O)n3C)n2CCCc2ccccc2)CC1`: 16.4% (inactive); for `O=C(NC(=S)Nc1ccc2[nH]c(=O)[nH]c2c1)c1ccccc1Cl`: -31.2% (inactive); for `CC(C)CC(=O)c1c[nH]c(C(=O)O)c1`: -16.9% (inactive).
The same measure for `CN(C)c1ccc(/C=C/c2cccc[n+]2[O-])cc1`: 2.7% (inactive); for `COc1ccc(Nc2nc(-c3ccc(OC)cc3)cs2)cc1`: -34.6% (inactive).
On to `Nc1ccc(Oc2ccc(Br)cc2)cc1`, for which the inhibition is -35.5% (inactive).
The same measure for `COc1cccc(CN(Cc2ccco2)C(c2ccc(F)cc2)c2nnnn2C(C)(C)C)c1` (stereo not given): 50.8% (active).
`Fc1cccc(CNc2ncnc3cc(Cl)ccc23)c1F`: the inhibition is 0.2% (inactive).
With `CC1CCN(c2ccc([N+](=O)[O-])cc2C(=O)O)CC1` the figure was -6.6% (inactive); with `Cc1cccc(NC(NC(=O)c2ccccc2[N+](=O)[O-])C(Cl)(Cl)Cl)c1` (stereo not given), -3.9% (inactive); with `Brc1ccc(CNCC2CCCO2)cc1` (stereo not given), 64.4% (active).
With `CCO[C@H]1OC(C(=O)NC2CC2)=C[C@@H](c2ccc(C(F)(F)F)cc2)[C@@H]1CCCO` the figure was 1.4% (inactive); with `O=C(Nc1cccnc1)OC1CCCC1`, -40.3% (inactive); with `N#C/C(=C\c1ccc([N+](=O)[O-])cc1)c1nc(C2CC2)cs1`, -14.9% (inactive).
The same measure for `Cc1cc(C)c(S(=O)(=O)Nc2ccncc2)cc1C`: -25.9% (inactive); for `O=c1[nH]cnc2c1sc1nc3c(c(-c4ccc(Cl)cc4)c12)CCC3`: 78.1% (active).
As to `O=C(C1CC1)N1N=C(c2ccncc2)CC1(O)C(F)(F)F` (stereo not given), the inhibition was -21.3% (inactive).
For the molecule `COc1ccc(/C=C(/NC(=O)c2ccco2)C(=O)N2CCCC2=O)cc1`, the inhibition is -22.3% (inactive).
The same measure for `Cc1ccc(S(=O)(=O)NCc2ccc(C(=O)N3CCN(c4ccccc4)CC3)cc2)cc1`: 15.5% (inactive).
Take `CN1CCN(C(=O)/C(=C/c2ccccc2F)NC(=O)c2ccccc2)CC1`: the inhibition is -17.7% (inactive).
In the case of `COc1ccc(C(=O)/C=C/C(=O)N(CC(=O)NCCC(C)C)Cc2cccs2)c(O)c1`, the inhibition is 86.8% (active).
The same measure for `CC(=O)n1cc(N(C(=O)CCl)c2ccc(Cl)cc2)c2ccccc21`: 14.2% (inactive); for `O=C(C(=O)N1CCOCC1)c1cn(CCOc2ccccc2)c2ccccc12`: 1% (inactive).
The same measure for `COc1nc(Nc2ccccc2F)nc(OC)n1`: -28.1% (inactive).
With `Clc1nccnc1-c1ccccc1` the figure was -25.1% (inactive); with `COc1ccc(CCNC(=O)c2ccccc2NC(=O)C2=C(C)OCCS2)c(OC)c1`, 51.1% (active).
`CCOC(=O)N1CCC(N(CCN(C)C)C(=S)Nc2cccc(Cl)c2)CC1`: the inhibition was 0.8% (inactive).
With `Fc1ccc(C2NCCn3cccc32)cc1` (stereo not given) the figure was 25.8% (inactive).
Take `CCOc1ccccc1NC(=O)CSc1nc2c(c(=O)n1C)SC(C)C2` (stereo not given): the inhibition was -16.7% (inactive).
With `COC(=O)CN1C(=O)C2(C(C#N)=C(N)Oc3ccccc32)C2=C1CC(C)(C)CC2=O` (stereo not given) the figure was 1.7% (inactive); with `CCOC(=O)N1CCN(S(=O)(=O)N2CCCC(C(=O)NCCc3ccccc3)C2)CC1` (stereo not given), -26.5% (inactive); with `COc1ccc(CNC(=O)C(c2cccs2)N(Cc2ccco2)C(=O)Cc2cccs2)cc1` (stereo not given), 23.3% (inactive).
As for `COC(=O)C1CCN(Cc2cn(-c3ccccc3)nc2-c2ccc3c(c2)OCO3)CC1`, the inhibition was -55.9% (inactive).
On to `CNC(=O)NC(=O)Cn1cnc2sc(-c3ccccc3)cc2c1=O`, for which the inhibition is 0.3% (inactive).
The same measure for `O=C(c1ccc(-c2ccccc2)cc1)N1CCN(c2nc3ccccc3o2)CC1`: 35.5% (active); for `Brc1ccc(C=Nc2ccc3c(c2)OCCOCCOCCO3)s1`: -40.4% (inactive).
With `O=C(/C=C/Nc1ccccc1Br)c1ccccn1` the figure was 84.5% (active).
`FCCCOc1ccc(-c2ccnc(-c3ccccc3)n2)cc1`: the inhibition is -45.6% (inactive).
For the molecule `COc1ccc(-c2csc(/C(C#N)=C\c3cccc([N+](=O)[O-])c3)n2)cc1`, the inhibition was -40.1% (inactive).
With `CCn1cc(C(=O)OCC(=O)c2cc(C)n(-c3ccccc3F)c2C)c(=O)c2ccc(C)nc21`, the inhibition is 10.8% (inactive).
In the case of `O=C(Nc1cccnc1)c1ccc(COc2ccccc2Br)cc1`, the inhibition is -8.4% (inactive).
For the molecule `CC(C)(C)n1ncc(Oc2ccccc2[N+](=O)[O-])c(Cl)c1=O`, the inhibition is 12.6% (inactive).
With `O=C(CSCc1ccccc1)Nc1ccc(F)cc1F` the figure was 7.2% (inactive).
Turning to `COc1cnn(-c2ccc(C)cc2)c(=O)c1Cl`, the inhibition was -22.7% (inactive).
Regarding `N#Cc1cccc(-n2c(-c3ccccc3)nnc2-c2ccccc2)c1C#N`, the inhibition was 11.5% (inactive).
The same measure for `CCn1c(CNc2ccc(Cl)cc2)nnc1SCC#N`: -48.7% (inactive); for `C=CCNC(=S)N1CCN(c2ccc([N+](=O)[O-])cc2)CC1`: 4.7% (inactive).
Consider `O=C(c1cc2sccc2n1Cc1ccccc1)N1CCc2ccccc21`, for which the inhibition is -5.9% (inactive).
With `CCc1ccccc1NCC(=O)Nc1ccc(Cl)c(C(F)(F)F)c1` the figure was -18.7% (inactive); with `NS(=O)(=O)c1ccc(NCc2cc(Cl)ccc2OCc2ccc(F)cc2)cc1`, 27.2% (inactive); with `COc1ccc(CCNC(=O)CSc2nnc(CNC(=O)c3ccccc3F)o2)cc1OC`, -6.3% (inactive).
With `CC1CC(C)CN(S(=O)(=O)c2ccc(Oc3ccc([N+](=O)[O-])cc3)cc2)C1` (stereo not given) the figure was 36.9% (inactive); with `Cc1ccc(CCNS(=O)(=O)c2ccc3c(c2)NC(=O)CCS3)cc1`, -8.7% (inactive); with `CC(=O)Nc1cccc(S(=O)(=O)N2CCCCCC2)c1`, -15.2% (inactive).
With `N#CCCn1cc(/C=C/C(=O)O)c(-c2ccc(F)cc2)n1` the figure was -31.6% (inactive); with `Cc1ccc(C2=NN(C3=NN=C(N)Cc4ncnn43)C(O)(C(F)(F)F)C2)cc1` (stereo not given), -15.4% (inactive); with `CCCN=C(C)c1c(-c2ccccc2)[nH]n(-c2nc3ccccc3s2)c1=O`, 7.3% (inactive).
Take `c1ccc(-c2nc3cnccn3c2Nc2ccc3c(c2)OCCO3)cc1`: the inhibition was -26.2% (inactive).
With `Cc1c(C(=O)Nc2ccccc2)sc2nc(-c3ccccc3)cn12` the figure was -15.4% (inactive); with `CCCCNC1=CC(=O)C(=O)c2ccccc21`, -7.1% (inactive).
The same measure for `CCOC(=O)Cc1csc(NC(=O)CN2CCN(CC)CC2)n1`: -2.4% (inactive); for `CN(C)CCCn1c(N)c(C#N)c2nc(C#N)c(C#N)nc21`: 76.3% (active).
With `Cc1cccc(NC(=O)CSc2nccn2Cc2ccco2)c1C` the figure was -19.3% (inactive); with `O=C(NCCCCc1ccccc1)Nc1ccc(F)cc1`, -30.8% (inactive); with `COc1ccc(-c2nc(N3CCCC3)[nH]c(=O)c2C#N)cc1`, -42.4% (inactive).
Take `N#Cc1c(-c2ccccc2)nc(SCc2cccc(Cl)c2)[nH]c1=O`: the inhibition is 18.9% (inactive).
The same measure for `COc1ccc(NC(=O)c2ccc3c(c2)NC(=O)CS3)cc1S(=O)(=O)Nc1ccc(Br)cc1`: 4% (inactive).
